Assay outcomes: PubChem BioAssay, National Center for Advancing Translational Sciences (NCATS)
KB-3-1 tox: kills parental KB-3-1 adenocarcinoma cells | KB-3-1 viability, CellTiter-Glo ATP luminescence, 72 h | Potency, µM (doses to about 46.1 µM), usual class: cytotoxic | 400,000 tested, 1.4% active | AID 1347075; further: nearly all actives have a fitted effect of over 60% in size
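72 h, 37 °C compound treatment of KB-3-1 parental cells; CellTiter-Glo added, 10 min, luminescence read. Data corrected against DMSO-only plates and normalized before curve fitting.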
HT1080 IDH1KD tx: HT-1080 IDH1 knockdown cell toxicity (counter line) | Potency, µM (top dose mostly 46.1 µM), hits mostly cytotoxic | HT-1080 IDH1 knockdown viability, ATP luminescence, 48 h | 360,000 tested, 2% active | AID 686971
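Luminescent ATP read-out (CellTiter-Glo, 10 min at room temperature) after 48 h compound exposure at 37 °C gave viability of IDH1-knockdown HT-1080 cells. Activity was normalised to DMSO and cell-free wells, then fitted as concentration-response curves.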
HT1080-NT tox: kills 2HG-producing HT-1080-NT fibrosarcoma cells; HT-1080-NT fibrosarcoma viability, CellTiter-Glo ATP luminescence, 48 h; Potency, µM (titrated, usually from 46.1 µM), actives largely listed as cytotoxic; 360,000 tested, 1.6% active;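 further: NT is the 2HG producing partner of a matched IDH1 knockdown line; nearly all actives have a fitted effect of over 55% in size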
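A 48-hour cytotoxicity screen used HT-1080-NT cells plated 2 hours before compound delivery. ATP-based CellTiter-Glo luminescence measured viability, normalized to DMSO and no-cell controls.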
KB-V1 MDR tox: kills drug-selected multidrug resistant KB-V1 cells; KB-V1 MDR cells viability, CellTiter-Glo, 72 h; Potency, µM (highest dose often 46.1 µM), usual class: cytotoxic; 400,000 tested, 3.4% active; further: nearly all actives have a fitted effect of over 60% in size
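Potencies derive from concentration-effect curves fitted to normalized luminescence (CellTiter-Glo) of KB-V1 cells treated for 72 h at 37 degrees C in phenol-red-free DMEM containing 10% FBS.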
DT40 TDP1 CPT: DT40-hTDP1 cell growth loss with CPT. 420,000 tested, 12% active. Potency, µM (top dose mostly 46.2 µM), most hits filed as inhibitors. chicken DT40 Tdp1-/-;hTDP1 cells + 20 nM CPT, ATP luminescence, 48 h; further: nearly all actives have a fitted effect of over 55% in size
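Chicken DT40 Tdp1-/- cells complemented with human TDP1, 400 cells/well, exposed to compounds plus 20 nM camptothecin for at least 48 h at 37 C; viability read as ATP content by CellTiter-Glo luminescence.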
TDP1 cell noCPT: qHTS for Inhibitors of human tyrosyl-DNA phosphodiesterase 1 (TDP1): qHTS in cells in absence of CPT; DT40 Tdp1-/- hTDP1 cells, no CPT, ATP luminescence, 48 h; 420,000 tested, 15% active; Potency, µM (top dose mostly 46.2 µM), most hits filed as inhibitors; AID 686978, 2013; further: nearly all actives have a fitted effect of over 55% in size
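Growth of hTDP1-complemented DT40 Tdp1-knockout cells is measured by ATP luminescence after at least 48 hr compound exposure at 37 °C, with DMSO substituting for the 20 nM CPT used in the parallel screen.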
Large screens that a line does not name were inactive. A selection: hits, their analogues and other compounds. The true share with any hit is near 19%. The call rests on the fitted dose curve; in most records, active means well fitted curve in the direction sought with a large enough effect; inconclusive means small, poorly fitted or top-dose-only effect, or another doubt; inactive means no such curve, though single readings can be large; an effect the other way counts as inactive or inconclusive.

CCOc1ccc(NC(=O)c2cc3cc4cc(OC)ccc4nc3s2)cc1	TDP1 cell noCPT 4.61µM (no result: HT1080 IDH1KD tx, HT1080-NT tox)
COc1cc(C(=O)NC2CCCc3c2cnn3-c2ccccc2F)cc(OC)c1OC (centres undefined)	KB-3-1 tox inconclusive, KB-V1 MDR tox inconclusive, DT40 TDP1 CPT 10µM, TDP1 cell noCPT 2.9µM
Cc1nn(Cc2ccc(C(=O)Nc3nccs3)cc2)c(C)c1Cl	KB-3-1 tox 16.4µM, KB-V1 MDR tox 20.6µM, TDP1 cell noCPT inconclusive
CC1(C(=O)NS(=O)(=O)c2ccccc2Cl)CCN1C(=O)CCc1ccccc1 (centres undefined)	none
Cc1cccc(N2CCN(C(=O)c3cc(COc4ccc(F)c(F)c4)on3)CC2)n1	none
O=C(COc1ccccc1F)Nc1ccc2nc(SCC(=O)N3CCc4ccccc43)sc2c1	DT40 TDP1 CPT 7.3µM, TDP1 cell noCPT 5.2µM (no result: HT1080 IDH1KD tx, HT1080-NT tox)
Cc1cc(NC(=O)c2ccc(NC(=O)C3CCCO3)cc2)ccc1Br (centres undefined)	KB-3-1 tox inconclusive, HT1080 IDH1KD tx inconclusive, HT1080-NT tox inconclusive, KB-V1 MDR tox inconclusive, DT40 TDP1 CPT inconclusive, TDP1 cell noCPT 23.1µM
Cc1ccccc1NC(=O)CSc1ccc(-c2ccccn2)nn1	KB-3-1 tox inconclusive, KB-V1 MDR tox inconclusive, DT40 TDP1 CPT inconclusive, TDP1 cell noCPT inconclusive
CCOC(=O)c1cnc(-n2nc(C)cc2C)nc1N1CC(C)OC(C)C1 (centres undefined)	KB-V1 MDR tox inconclusive, DT40 TDP1 CPT inconclusive, TDP1 cell noCPT 20.6µM
COc1ccc(C2=NOC(C(=O)NCc3cccnc3)C2)cc1 (centres undefined)	none
Cc1cc(C)n2c(SCc3ccc(Cl)cc3Cl)nnc2n1	HT1080 IDH1KD tx inconclusive, HT1080-NT tox inconclusive, KB-V1 MDR tox inconclusive, DT40 TDP1 CPT inconclusive, TDP1 cell noCPT 18µM
CC(C)[C@H](NC(=O)c1ccco1)C(=O)Nc1ccc(N2CCCCCC2)cc1	none
O=C(N/N=C/c1ccccn1)c1cc(-c2ccccc2)nc2ccccc12	DT40 TDP1 CPT inconclusive, TDP1 cell noCPT 16µM
CCOC(=O)CSc1nnc([C@H](Cc2ccccc2)NC(=O)OC(C)(C)C)o1	none
CC1(C(=O)Nc2cccc3c2CCCC3)CCN1C(=O)Cc1ccccc1Cl (centres undefined)	DT40 TDP1 CPT inconclusive, TDP1 cell noCPT inconclusive
Cc1cc(OC(C)C)nc(NCc2ccccc2)n1	KB-3-1 tox 12µM, HT1080 IDH1KD tx inconclusive, HT1080-NT tox inconclusive, DT40 TDP1 CPT inconclusive, TDP1 cell noCPT 13µM
Cc1nc2ccccc2c(=O)n1CCCO	none
Cn1c(=O)c2c(ncn2Cc2ccc(Cl)cc2)n(C)c1=O	KB-3-1 tox inconclusive, KB-V1 MDR tox inconclusive, DT40 TDP1 CPT 5.8µM, TDP1 cell noCPT 16µM
O=C(c1ccc(F)cc1F)N1CCCC(c2nc(-c3ccc(F)cc3)no2)C1 (centres undefined)	KB-V1 MDR tox inconclusive, DT40 TDP1 CPT inconclusive, TDP1 cell noCPT 18µM
COc1ccc(CCN(C)C(=O)Cc2ccc(-c3ccccc3)cc2)cc1OC	KB-3-1 tox inconclusive, HT1080-NT tox inconclusive, DT40 TDP1 CPT 18µM, TDP1 cell noCPT 16µM
CCOC(CCn1c(SCc2ccc([N+](=O)[O-])cc2)nc2ccccc2c1=O)OCC	KB-V1 MDR tox 3.7µM, DT40 TDP1 CPT 15µM, TDP1 cell noCPT 13µM
Cc1nc2c(OCc3ccc(C#N)cc3)cccn2c1N(C)C(=O)CCC1CCCC1	KB-3-1 tox inconclusive, KB-V1 MDR tox inconclusive, DT40 TDP1 CPT inconclusive, TDP1 cell noCPT inconclusive
O=C1CSc2ccc(C(=O)NCCc3ccc(Cl)cc3Cl)cc2N1	HT1080 IDH1KD tx inconclusive, HT1080-NT tox inconclusive, DT40 TDP1 CPT inconclusive, TDP1 cell noCPT 15µM
Cc1cccc(CC(C)NC(=O)c2cc(COc3ccc(C)c(C)c3)on2)n1 (centres undefined)	DT40 TDP1 CPT 21µM, TDP1 cell noCPT 21µM (no result: KB-3-1 tox, KB-V1 MDR tox)
COc1ccc(Nc2cc(C)nc3ccccc23)cc1	HT1080 IDH1KD tx 11µM, DT40 TDP1 CPT inconclusive, TDP1 cell noCPT 18µM
Cc1ccc(NC(=O)CN(C)C(=O)C2CCC2)cc1	none
COc1cc(C(=O)NCc2nc(-c3ccc(Cl)cc3)no2)cc(OC)c1OC	none (no result: KB-3-1 tox, HT1080 IDH1KD tx, HT1080-NT tox, KB-V1 MDR tox)
CS(=O)(=O)c1ccc(Nc2nc(C(N)Cc3ccc(C(F)(F)F)cc3)cs2)cc1 (centres undefined)	KB-3-1 tox inconclusive, HT1080 IDH1KD tx inconclusive, HT1080-NT tox 18µM, KB-V1 MDR tox inconclusive, DT40 TDP1 CPT 21µM
C=CC[C@@H](CC(=O)N[C@@H](CO)Cc1ccccc1)C(=O)N[C@H](COC(=O)[C@@H](CC=C)CC(=O)OC(C)(C)C)Cc1ccccc1	DT40 TDP1 CPT 13µM, TDP1 cell noCPT 21µM
COc1cc2c(cc1OC)C(C)N(CCc1ccc(Cl)cc1)CC2 (centres undefined)	HT1080 IDH1KD tx inconclusive, HT1080-NT tox 11.6µM, KB-V1 MDR tox inconclusive, DT40 TDP1 CPT inconclusive, TDP1 cell noCPT inconclusive
Cc1nc2c(c(C)nn2C(C)(C)C)c(C)c1CCC(=O)Nc1ccc(Br)cc1Br	DT40 TDP1 CPT inconclusive, TDP1 cell noCPT 26µM (no result: HT1080 IDH1KD tx, HT1080-NT tox)
COc1ccc(N2C(=O)CC(Sc3nccc(C)n3)C2=O)cc1 (centres undefined)	none
CCOC(=O)C(C)Sc1nc(-c2ccccc2Cl)cc(-c2ccccc2)c1C#N (centres undefined)	DT40 TDP1 CPT 13µM, TDP1 cell noCPT inconclusive (no result: HT1080 IDH1KD tx, HT1080-NT tox)
COc1ccc(OC)c(Nc2ncnc3c2cnn3-c2ccc(C)cc2)c1	DT40 TDP1 CPT inconclusive, TDP1 cell noCPT inconclusive (no result: HT1080 IDH1KD tx, HT1080-NT tox)
CCOc1ccc(CO[C@@H]2O[C@H](CO)[C@@H](O)[C@H](O)[C@H]2NC(C)=O)cc1OC	none
CC1CC2OC2CC1COC(=O)C1CC2OC2CC1C (centres undefined)	DT40 TDP1 CPT 16.4µM, TDP1 cell noCPT inconclusive
CCOC(=O)[C@]12CCC=C1N(CCC1=CCCCC1)C(=O)[C@H](CC(=O)NCCCOC)C2	TDP1 cell noCPT inconclusive
Cc1ccc(N2CC(C(=O)NCc3nnnn3-c3ccc(C)c(C)c3)CC2=O)cc1C (centres undefined)	TDP1 cell noCPT inconclusive (no result: KB-3-1 tox, HT1080 IDH1KD tx, HT1080-NT tox, KB-V1 MDR tox)
CCn1c(=S)sc2c(=O)n(CC(=O)Nc3ccccc3OC)c(C)nc21	DT40 TDP1 CPT inconclusive, TDP1 cell noCPT inconclusive
